Data as given in PubChem BioAssay (NCATS).
Inconclusive results are not listed. Active and inactive are the calls of the source. Unless noted, the call rests on the fitted dose curve; in most records, active means well fitted inhibition curve with a large enough effect; inconclusive means small, poorly fitted or top-dose-only effect; inactive means flat fitted curve, though single readings scatter.

test system: not listed separately; assay: qHTS assay for small molecule antagonists of retinoid X receptor alpha signaling (AID 588546; active means well fitted inhibition curve with a large enough effect in the signal ratio, with a control signal flat, not every such curve was filed as active; the % refers to the signal ratio; further: on the % scale 0 is the no-effect control and ±100 the full control effect); details: HEK293T RXRa-UAS-bla, beta-lactamase ratio, antagonist mode; measured here: W530 green channel, cytotoxicity proxy
From the text: (§1) NIH Chemical Genomics Center [NCGC] U.S. Environmental Protection Agency [EPA] National Institutes of Environmental Health Sciences [NIEHS] National Toxicology Program [NTP] NCGC Assay Overview The Retinoid X receptor (RXR), a nuclear hormone receptor is expressed in liver, spleen, placenta, epidermis, central nervous system. These receptors are able to form homo and heterodimers with other nuclear receptors and due to this heterodimerizing ability, RXR functions as master regulators producing diverse physiological effects. Three subtypes of RXR exist; alpha, beta and gamma. Retinoid X receptor alpha (RXR-alpha) has potential roles in metabolic signaling pathways, skin alopecia, dermal cysts, cardiac development, insulin sensitization etc. Therefore screening environmental chemicals on RXR-alpha signaling can be used for the studies focused on such therapeutic applications.
(§2) NCGC Assay Protocol Summary Using a beta-lactamase reporter-gene under control of Retinoid X receptor--alpha (RXR-alpha) response element, a cell-based assay [GeneBLAzer (RXR-alpha -UAS-bla assay developed by Invitrogen] was used to measure RXR-alpha ligands signaling. GeneBLAzer RXR-alpha -UAS-bla HEK293T cells were used with assay medium containing 2% charcoal-stripped FBS. The assay was performed in clear bottom black Greiner 1536-well plates. Library compounds were measured for their ability to inhibit the reporter gene activity. Compounds were screened in a titration series in 1536-well format. The fluorescence intensity (405 nm excitation, 460/530 nm emission) was measured using an EnVision plate reader. Data was normalized relative to 9-cis-retinoic acid control (500 nM, 100%), and DMSO only wells (basal, 0%). Concentration-response titration points for each compound were fitted to the Hill equation yielding concentrations of half-maximal inhibition (IC50) and maximal response (efficacy) values. qHTS protocol for RXR-alpha beta-lactamase assay in antagonist mode [Step] [Parameter] [Value] [Description] 1. Reagent; 5 uL; 2500 cells/well 2. Incubation; 37 C for 4 hrs 3. Compounds; 23 nL; 0.59 nM to 92 uM 4. Controls (DMSO); 23 nL 5. Agonist (Stimulator); 1uL; 9-cis-retinoic acid at 500 nM and 100 nM final concentrations 6. Incubation; 37 C for 18 hrs 7. Detection reagent; 1 uL of CCF4-dye 8. Incubation; RT for 2 hrs 9. Detection; Fluorescence; Envision plate reader

Structure (SMILES) | max response [%]
CC(=O)O[C@@H]1CC(C)=C2[C@H]1[C@H](C)CC[C@H]2/C=C(\C)C(=O)O | -4.2
Cc1ccc(N)cc1O | -3.5
Nc1ccccc1N | 1.4

target: Retinoic acid receptor RXR-alpha (Homo sapiens) (UniProt P19793); assay: as above; details: HEK293T RXRa-UAS-bla, beta-lactamase ratio, antagonist mode
Sequence (P19793 whole entry, looked up): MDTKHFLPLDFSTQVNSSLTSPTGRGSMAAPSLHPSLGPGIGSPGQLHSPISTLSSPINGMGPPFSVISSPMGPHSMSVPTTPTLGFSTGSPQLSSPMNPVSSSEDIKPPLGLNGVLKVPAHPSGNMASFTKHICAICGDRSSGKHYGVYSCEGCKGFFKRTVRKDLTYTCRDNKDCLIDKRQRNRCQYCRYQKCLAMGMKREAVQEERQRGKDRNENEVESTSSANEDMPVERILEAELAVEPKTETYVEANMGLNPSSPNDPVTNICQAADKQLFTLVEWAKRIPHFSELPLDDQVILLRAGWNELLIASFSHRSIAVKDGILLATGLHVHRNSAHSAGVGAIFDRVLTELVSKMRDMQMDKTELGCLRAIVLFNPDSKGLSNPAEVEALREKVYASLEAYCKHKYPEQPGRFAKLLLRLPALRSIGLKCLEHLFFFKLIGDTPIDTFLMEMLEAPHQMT
From the text: as §1, §2

Structure (SMILES) | max response
CC(=O)O[C@@H]1CC(C)=C2[C@H]1[C@H](C)CC[C@H]2/C=C(\C)C(=O)O | 22.1% (inactive)
Cc1ccc(N)cc1O | 0.585% (inactive)
Nc1ccccc1N | -8.62% (inactive)

target: Thyroid hormone receptor beta (Homo sapiens) (UniProt P10828); assay: qHTS assay for small molecule antagonists of thyroid hormone receptor beta signaling (AID 588547; active means well fitted inhibition curve with a large enough effect in the signal ratio, with a control signal flat, not every such curve was filed as active; the % refers to the signal ratio;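 further: cells stimulated with 0.4 nM T3 agonist during compound exposure; on the % scale 0 is the no-effect control and ±100 the full control effect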); details: TR-UAS-bla HEK293, beta-lactamase ratio, antagonist mode, 18 h
Sequence (P10828 whole entry, looked up): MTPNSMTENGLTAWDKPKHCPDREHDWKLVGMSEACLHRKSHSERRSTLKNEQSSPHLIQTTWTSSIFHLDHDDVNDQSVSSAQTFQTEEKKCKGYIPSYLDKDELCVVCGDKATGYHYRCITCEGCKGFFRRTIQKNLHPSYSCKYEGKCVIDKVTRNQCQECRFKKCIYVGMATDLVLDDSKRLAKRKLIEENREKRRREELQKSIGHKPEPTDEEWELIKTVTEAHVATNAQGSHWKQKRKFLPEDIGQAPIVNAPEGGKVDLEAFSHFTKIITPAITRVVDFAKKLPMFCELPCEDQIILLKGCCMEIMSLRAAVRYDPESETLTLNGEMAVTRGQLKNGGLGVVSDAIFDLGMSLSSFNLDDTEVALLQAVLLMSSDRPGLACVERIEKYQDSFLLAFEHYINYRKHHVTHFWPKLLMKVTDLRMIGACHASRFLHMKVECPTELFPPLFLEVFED
In short: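 TR-UAS-bla GripTite HEK293 cells in 2% charcoal/dextran FBS medium were preincubated 4 h at 37 C, given compound (0.59 nM to 92 uM) plus 0.4 nM T3 (final) for 18 h, then CCF4 for 2 h at RT; Hill fit gave IC50.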

Structure (SMILES) | activity change % (negative = inhibition)
CC(=O)O[C@H]1C(=O)[C@@]2(C)[C@H]([C@H](OC(=O)c3ccccc3)[C@]3(O)C[C@H](OC(=O)[C@H](O)[C@@H](NC(=O)c4ccccc4)c4ccccc4)C(C)=C1C3(C)C)[C@]1(OC(C)=O)CO[C@@H]1C[C@@H]2O | -8.03% (inactive)
CC(=O)O[C@@H]1CC(C)=C2[C@H]1[C@H](C)CC[C@H]2/C=C(\C)C(=O)O | 19.9% (inactive)
Cc1ccc(N)cc1O | -1.32% (inactive)
Nc1ccccc1N | -38.2% (inactive)

target: Voltage-gated inwardly rectifying potassium channel KCNH2 (Homo sapiens) (UniProt Q12809); assay: qHTS Assay for Small Molecule Inhibitors of the Human hERG Channel Activity (AID 588834); details: U2OS BacMam hERG, FluxOR thallium flux fluorescence; series mostly up to 92.2 µM;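 further: top concentration of the series differs between compounds; on the % scale 0 is the no-effect control and ±100 the full control effect; lower thallium flux fluorescence means stronger hERG block; nearly all actives have a fitted effect of over 50% in size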
Sequence (Q12809 whole entry, looked up): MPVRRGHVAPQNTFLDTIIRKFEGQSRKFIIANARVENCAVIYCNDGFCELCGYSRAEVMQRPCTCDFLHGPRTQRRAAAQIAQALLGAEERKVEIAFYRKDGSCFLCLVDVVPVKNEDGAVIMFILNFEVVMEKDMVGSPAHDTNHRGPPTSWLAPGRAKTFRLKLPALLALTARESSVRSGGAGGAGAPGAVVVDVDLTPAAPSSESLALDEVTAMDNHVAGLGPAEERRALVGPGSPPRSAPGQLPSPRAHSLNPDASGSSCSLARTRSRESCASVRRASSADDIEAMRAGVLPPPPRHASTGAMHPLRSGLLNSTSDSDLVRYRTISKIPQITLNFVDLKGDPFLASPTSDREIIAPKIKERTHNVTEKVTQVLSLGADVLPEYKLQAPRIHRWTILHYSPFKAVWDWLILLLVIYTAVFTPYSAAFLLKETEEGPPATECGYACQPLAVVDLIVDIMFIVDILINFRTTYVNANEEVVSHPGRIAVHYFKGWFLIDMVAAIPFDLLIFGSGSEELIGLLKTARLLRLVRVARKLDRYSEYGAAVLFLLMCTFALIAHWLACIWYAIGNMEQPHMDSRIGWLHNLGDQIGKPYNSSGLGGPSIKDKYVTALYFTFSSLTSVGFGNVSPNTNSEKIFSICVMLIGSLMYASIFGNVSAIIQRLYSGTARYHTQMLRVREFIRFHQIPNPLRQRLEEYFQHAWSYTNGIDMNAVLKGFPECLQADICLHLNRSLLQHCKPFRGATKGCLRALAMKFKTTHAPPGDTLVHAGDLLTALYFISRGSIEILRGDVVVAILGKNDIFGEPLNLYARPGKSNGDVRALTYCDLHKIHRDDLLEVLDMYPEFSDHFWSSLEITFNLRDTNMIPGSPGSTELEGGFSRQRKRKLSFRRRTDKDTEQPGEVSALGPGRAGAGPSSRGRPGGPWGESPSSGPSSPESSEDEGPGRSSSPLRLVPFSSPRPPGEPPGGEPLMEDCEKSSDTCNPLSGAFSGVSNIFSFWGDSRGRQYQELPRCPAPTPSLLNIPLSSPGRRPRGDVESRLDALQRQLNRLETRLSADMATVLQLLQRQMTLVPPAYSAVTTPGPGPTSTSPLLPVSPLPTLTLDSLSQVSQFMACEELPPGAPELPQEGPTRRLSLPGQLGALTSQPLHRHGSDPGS
In short: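 U2OS cells transduced with hERG via BacMam (MOI ~100), plated 2000/well, loaded with FluxOR thallium dye, compound ~10 min, then stimulation buffer; fluorescence decrease read kinetically; AC50 from Hill fits.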

Structure (SMILES) | outcome
CC(=O)O[C@H]1C(=O)[C@@]2(C)[C@H]([C@H](OC(=O)c3ccccc3)[C@]3(O)C[C@H](OC(=O)[C@H](O)[C@@H](NC(=O)c4ccccc4)c4ccccc4)C(C)=C1C3(C)C)[C@]1(OC(C)=O)CO[C@@H]1C[C@@H]2O | inactive
CC(=O)O[C@@H]1CC(C)=C2[C@H]1[C@H](C)CC[C@H]2/C=C(\C)C(=O)O | inactive
Cc1ccc(N)cc1O | inactive
Nc1ccccc1N | inactive

target: Luciferin 4-monooxygenase (Photinus pyralis) (UniProt P08659); assay: Biochemical firefly luciferase enzyme assay for NPC (AID 624030); further: nearly all actives have a fitted effect of over 70% in size; further: potency means the concentration at half of the fitted maximal effect; details: purified P. pyralis luciferase, luminescence, 5 min; series mostly up to 58.6 µM
Sequence (P08659 whole entry, looked up): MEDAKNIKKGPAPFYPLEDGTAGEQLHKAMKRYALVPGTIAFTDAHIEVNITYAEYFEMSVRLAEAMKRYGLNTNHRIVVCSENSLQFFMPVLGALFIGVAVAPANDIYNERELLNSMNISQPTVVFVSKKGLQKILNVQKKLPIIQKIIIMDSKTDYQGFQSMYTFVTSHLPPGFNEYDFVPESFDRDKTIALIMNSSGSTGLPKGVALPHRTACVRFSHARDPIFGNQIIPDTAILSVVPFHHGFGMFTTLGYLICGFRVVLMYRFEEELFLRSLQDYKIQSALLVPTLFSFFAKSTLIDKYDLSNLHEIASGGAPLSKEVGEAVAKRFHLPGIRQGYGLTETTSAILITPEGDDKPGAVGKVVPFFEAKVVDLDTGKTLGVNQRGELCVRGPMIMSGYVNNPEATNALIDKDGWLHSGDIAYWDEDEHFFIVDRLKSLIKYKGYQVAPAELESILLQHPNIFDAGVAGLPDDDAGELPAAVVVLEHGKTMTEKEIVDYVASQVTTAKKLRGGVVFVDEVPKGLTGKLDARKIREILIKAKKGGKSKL
In short: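 Counter-screen for direct inhibition of the luciferase enzyme by approved-drug library compounds, run at 10 nM enzyme in 50 mM Tris acetate (final). Luminescence was read within 5 min of enzyme-buffer addition and normalized to PTC124 versus DMSO (0%).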

Structure (SMILES) | Potency
CC(=O)O[C@H]1C(=O)[C@@]2(C)[C@H]([C@H](OC(=O)c3ccccc3)[C@]3(O)C[C@H](OC(=O)[C@H](O)[C@@H](NC(=O)c4ccccc4)c4ccccc4)C(C)=C1C3(C)C)[C@]1(OC(C)=O)CO[C@@H]1C[C@@H]2O | inactive
CC[C@]1(O)CC2CN(CCc3c([nH]c4ccccc34)[C@@](C(=O)OC)(c3cc4c(cc3OC)N(C)[C@H]3[C@@](O)(C(=O)OC)[C@H](OC(C)=O)[C@]5(CC)C=CCN6CC[C@]43[C@@H]65)C2)C1 (some centres not stated) | inactive
Nc1ccccc1N | 2.63 µM (active)
